# Rows were chosen to be rich in hits. Some 3.5% of all compounds tested hit in one or more screens of this group.
# UHRF1 binding: UHRF1 methyl-DNA binding inhibition; inhibition, % at 4.4 µM; UHRF1 binding to methylated oligo, TR-FRET; 0.75% of 370,000 active; Q96T88; in the data active means inhibition above about 21%;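 further: UHRF1 SRA domain binding a hemimethylated CpG hairpin DNA probe; 0% = median of test compound wells and 100% = reference inhibitor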
# Target sequence (Q96T88 whole entry, looked up, the tested form may be a part): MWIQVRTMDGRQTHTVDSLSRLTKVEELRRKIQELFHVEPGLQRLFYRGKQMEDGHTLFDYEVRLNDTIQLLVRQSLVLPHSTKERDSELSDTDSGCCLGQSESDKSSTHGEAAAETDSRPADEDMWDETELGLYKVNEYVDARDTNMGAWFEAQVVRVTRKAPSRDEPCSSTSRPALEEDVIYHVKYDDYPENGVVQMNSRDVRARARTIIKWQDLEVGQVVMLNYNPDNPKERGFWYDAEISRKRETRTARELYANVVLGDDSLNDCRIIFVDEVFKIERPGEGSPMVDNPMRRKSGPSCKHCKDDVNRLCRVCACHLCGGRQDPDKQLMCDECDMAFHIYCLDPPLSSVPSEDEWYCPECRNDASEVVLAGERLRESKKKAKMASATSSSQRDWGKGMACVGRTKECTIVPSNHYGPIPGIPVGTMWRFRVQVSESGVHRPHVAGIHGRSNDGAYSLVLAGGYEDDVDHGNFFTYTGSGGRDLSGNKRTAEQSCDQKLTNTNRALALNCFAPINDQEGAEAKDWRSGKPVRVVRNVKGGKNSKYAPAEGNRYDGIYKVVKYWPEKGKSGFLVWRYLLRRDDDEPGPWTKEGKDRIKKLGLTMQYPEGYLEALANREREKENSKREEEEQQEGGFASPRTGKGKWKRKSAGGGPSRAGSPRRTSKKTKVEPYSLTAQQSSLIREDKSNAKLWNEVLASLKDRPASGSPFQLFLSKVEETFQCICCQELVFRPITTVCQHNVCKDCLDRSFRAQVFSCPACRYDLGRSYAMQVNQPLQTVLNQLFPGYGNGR
# MBD2 DNA inh: inhibitors of human MBD2 binding to methylated oligonucleotide | AID 686964 | inhibition, % at 4.4 µM | Q9UBB5 | TR-FRET | 0.31% of 370,000 active; in the data active means inhibition above about 13%
# PG9 binder: binds the HIV-1 gp120 antibody PG9. inhibition, % at 6.7 µM. TR-FRET gp120-PG9 antibody binding. 0.43% of 360,000 active; in the data active means inhibition above about 8.5%
# rCAG RNA binder: molecules binding r(CAG) RNA repeats; r(CAG) RNA repeat, TO-PRO-1 dye displacement fluorescence; inhibition, % at 3 µM; 1.3% of 370,000 active; AID 651821;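 active means inhibition above the plate cutoff, the mean of all test compounds on that plate plus 3 SD, cut at about 35% in these data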;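 further: 0% = DMSO alone and 100% = 100 µM mitoxantrone as full dye displacement; higher means more dye released from RNA so lower well fluorescence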
# LEDGF integ inh: blocks HIV-1 LEDGF/p75-dependent DNA integration | 0.64% of 370,000 active | inhibition, % at 3.7 µM | TR-FRET IN-LEDGF/p75 DNA integration, Eu/Cy5;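 active means inhibition above the screen-wide mean plus 3 SD, cut at about 13% in these data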;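 further: signal is the Cy5 over europium emission ratio at 671 and 618 nm; 0% = plate median of compound wells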
# DNMT1 inh: blocks human DNA methyltransferase DNMT1 | DNMT1 molecular beacon, Hinp1I cleavage, fluorescence | inhibition (reported as % activation of signal), % at 10 µM | 0.83% of 360,000 active | AID 588458; in the data active means inhibition above about 50%
# rCAG bind conf: r(CAG) RNA repeat binding, confirmation; shares compounds with rCAG RNA binder; 70% of 4,300 active; inhibition, % at 3 µM; TO-PRO-1 dye displacement fluorescence; AID 652065;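 active means inhibition above a per-plate cutoff, the mean inhibition of sample wells plus 3 SD, cut at about 35% in these data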;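 further: loss of TO-PRO-1 fluorescence as compound displaces dye from 1x1 AA loop RNA; 0% = DMSO only wells and 100% = 100 µM mitoxantrone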
# DNA CAG counter: counter-screen for rCAG RNA binders: DNA CAG dye complex inhibitors | shares compounds with rCAG RNA binder | d(CAG) DNA oligo TO-PRO-1 dye displacement, fluorescence | inhibition, % at 3 µM | 94% of 4,300 active | AID 652068;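 active means inhibition above its plate's cutoff, the mean test-well inhibition plus 3 SD, cut at about 4.8% in these data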;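 further: 0% = DNA dye mix with DMSO and 100% = 100 µM mitoxantrone; hits displace the dye from DNA and so lower well fluorescence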
# An asterisk follows results filed as active; / = not tested or not shown.
SMILES,UHRF1 binding,MBD2 DNA inh,PG9 binder,rCAG RNA binder,LEDGF integ inh,DNMT1 inh,rCAG bind conf,DNA CAG counter
CC[C@@H]1C=C(C(=O)O)[C@H](c2ccc(Cl)c(Cl)c2)N1S(=O)(=O)c1ccc(C)cc1,-0.7,-0.3,0.3,46.0*,6.3,6.8,41.0*,12.3*
O=P(c1ccccc1)(c1ccccc1)c1cnc2ccccn12,-0.4,-2.8,/,/,-4.3,/,/,/
CCCN(CCC)S(=O)(=O)c1ccc(C(=O)Nc2ccc(S(=O)(=O)Nc3nnc(CC)s3)cc2)cc1,-0.7,2.1,-1.6,80.5*,-4.8,-6.3,83.8*,53.9*
COC(=O)c1ccccc1NC(=O)CSc1nc2ccsc2c(=O)n1Cc1ccc(C(=O)O)cc1,-0.2,1.9,-1.3,5.6,-1.6,-1.1,/,/
CCOc1cc(/C=C/c2ccc3cccc([N+](=O)[O-])c3n2)cc(Cl)c1O,0.3,-1.7,0.2,41.3*,2.2,-26.7,33.2,13.4*
CCOc1cc(/C=C2\SC(=S)N(NS(=O)(=O)c3ccc(C)cc3)C2=O)ccc1O,-1.3,-0.8,-28.9,69.9*,-3.0,-3.9,49.7*,19.1*
CCOc1ccc(C2C3=C(Nc4nc(N)[nH]c(=O)c42)c2ccccc2C3=O)cc1 (stereo unspecified),-6.8,-9.1,-7.9,65.9*,1.1,-10.1,53.3*,35.4*
O=C(c1cc2cc(F)ccc2[nH]1)N1CCc2ccccc21,0.2,-6.4,7.4,5.1,4.6,-2.5,/,/
Cc1c(C(=O)N2CCCC2)c(S(=O)(=O)Nc2cccc(Br)c2)c(C)n1C,1.8,2.2,0.0,-5.2,-1.2,5.3,/,/
Oc1c(Cl)cc(Cl)cc1/C=C/c1ccc2cccc(O)c2n1,-4.3,-0.2,-0.9,40.7*,-3.6,0.9,56.1*,21.1*
COc1cccc(CNC(=O)[C@@H]2CCCN2C(=O)[C@H]2CCCCN2C(=O)OC(C)(C)C)c1,-0.3,-2.1,1.7,-0.8,2.4,/,/,/
CCOc1cc(S(=O)(=O)Nc2ccncc2)ccc1F,-1.4,-1.1,-0.9,1.4,0.7,-2.1,/,/
COc1ccccc1NS(=O)(=O)c1cccc(NC(=O)NCCCl)c1,3.8,5.2,1.4,-1.4,-2.1,0.5,/,/
O=C(COC(=O)c1ccccc1C(=O)c1ccc(Cl)cc1)NCCc1ccccc1,-0.6,3.7,-2.1,0.6,-1.0,-5.3,/,/
CC(C)(C)OC(=O)[C@H](Cc1ccccc1)NC(=O)c1ncn2c1c(=O)[nH]c1ccc(Br)cc12,1.2,-0.7,8.5,2.3,4.1,47.8,/,/
COc1ccccc1NS(=O)(=O)c1ccc(C)c(NS(=O)(=O)c2cc(C(=O)O)cc(C)c2C)c1,2.7,9.5,0.8,42.5*,-2.3,-2.5,20.4,7.3*
CCCCC[C@@H]1C=C(C(=O)O)[C@H](c2ccc(Cl)c(Cl)c2)N1S(=O)(=O)c1ccc(C)cc1,-0.3,0.8,-1.1,85.1*,3.7,15.7,86.8*,52.9*
Cc1ccc(S(=O)(=O)Nc2nc3ccccc3nc2NCc2ccco2)cc1C,0.0,-0.1,-0.3,47.0*,0.0,0.7,52.7*,19.5*
O=C(NCc1cccc(C(F)(F)F)c1)c1ccc2sc([C@@H]3O[C@H](CO)[C@H](O)[C@H](O)[C@H]3O)nc2c1,-1.0,-0.5,-1.0,1.3,-0.8,-1.1,/,/
Cc1ccc(S(=O)(=O)Nc2cc(-c3ccc(Cl)cc3)nn2C)cc1,-0.4,-2.2,-1.3,47.7*,3.5,-0.8,48.3*,11.2*
Cc1ncc(CO)c2c1Oc1nc(-c3ccccc3)nc(SCC(=O)Nc3cccc(O)c3)c1C2,-2.0,0.2,-0.6,58.1*,7.6,-22.1,29.8,16.9*
CC(=O)Oc1cccc(C(=O)Nc2cccc(C(=O)Nc3ccccc3C(=O)O)c2)c1,-3.0,0.9,-2.8,56.0*,2.8,4.0,37.4*,8.4*
O=C(O)c1cccc(NC(=O)c2ccc(Cl)c(S(=O)(=O)N3CCCCCC3)c2)c1,-1.0,-0.4,-1.8,34.6*,-1.7,0.7,32.4,5.4*
CC(=O)NS(=O)(=O)c1ccc(NC(=O)c2cc(-c3ccc(C)cc3)nc3ccccc23)cc1,5.3,3.0,-0.8,53.5*,3.8,-3.3,35.3*,9.3*
CC(C(=O)N1CCN(c2ccccc2)CC1)c1ccc([N+](=O)[O-])cc1 (stereo unspecified),2.5,-0.4,0.1,3.0,-1.2,-3.5,/,/
SMILES,UHRF1 binding,MBD2 DNA inh,PG9 binder,rCAG RNA binder,LEDGF integ inh,DNMT1 inh,rCAG bind conf,DNA CAG counter
CC(C)C(Sc1nc(-c2ccccc2)cc(-c2ccccc2)c1C#N)C(=O)O (stereo unspecified),-1.2,-8.7,-1.3,83.2*,9.1,-2.5,85.7*,51.3*
COc1cc(NS(=O)(=O)c2ccc(OC)c(C)c2C)c(OC)cc1Cl,1.6,5.7,1.8,5.5,-4.4,-2.7,/,/
O=C(NC1CCCCN(Cc2cccc(Cl)c2)C1=O)c1cccc([N+](=O)[O-])c1 (stereo unspecified),-1.1,-0.9,/,0.0,-1.0,/,/,/
N#Cc1ccc(Cn2ccc3ccc(-c4ccc5ccn(C(=O)c6ccccc6)c5c4)cc32)cc1,-5.8,1.3,/,15.7,-1.0,/,/,/
CCOc1ccc(Oc2ccc(NS(=O)(=O)c3cc(C(=O)O)ccc3Cl)cc2)cc1,2.1,3.8,0.8,38.3*,3.6,-5.5,38.7*,10.9*
CCN(CC)c1ccc(/C=N/NC(=O)Cc2nnc(NC(=O)Nc3ccccc3)s2)cc1,-0.4,3.2,-0.9,59.5*,-2.3,50.2*,40.0*,26.9*
Cc1cccc(NC(=S)NC(=O)/C=C/c2ccco2)c1,1.4,6.7,0.9,36.6*,11.9,2.0,29.4,14.4*
Nc1c(/C=C2/C=CC(=O)C(O)=C2)c(=O)nc2sc(CC(=O)N3CCCC3)nn12,9.3,-2.8,-7.5,20.2,8.0,21.1,/,/
CC1CN(S(=O)(=O)c2cccc(C(F)(F)F)c2)C(C)N1C(=O)N1CCOCC1 (stereo unspecified),0.8,-2.0,-3.3,-1.4,3.4,2.5,/,/
CCc1nnc(NC(=O)CSc2nc3[nH]c(=O)cc(O)c3s2)s1,-1.7,-4.0,-0.7,22.8,0.7,3.3,/,/
Oc1ccc(Cl)cc1/C=C/c1ccc2cccc(O)c2n1,-0.1,-0.7,-0.4,32.0,-1.1,-28.0,/,/
CC(=O)c1cccc(NC(=O)CSc2ccc(-c3ccco3)nn2)c1,6.9,3.4,-2.5,26.3,8.0,4.7,/,/
Cc1ccc(-n2nc3c(N4CCC(C(=O)NCCc5ccccc5C)CC4)nnc(C)c3c2C)cc1,/,/,/,/,/,-2.8,/,/
CCSc1nnc(NC(=O)CSc2sc3c(O)cc(=O)[nH]c3c2C#N)s1,31.5*,10.8,-1.5,58.4*,-0.8,77.1*,63.2*,28.3*
O=C(Cc1nnc(NC(=O)Nc2ccc(F)cc2)s1)Nc1ccccc1,3.8,2.5,-1.9,37.6*,-1.2,3.2,27.2,14.8*
O=C(/C=C/c1ccco1)NC(=S)Nc1cccc([N+](=O)[O-])c1,2.3,-1.8,-0.2,53.7*,10.7,8.0,33.5,18.4*
CCN(CC)S(=O)(=O)c1cccc(C(=O)N/N=C/c2cccc(O)c2O)c1,-2.3,-1.1,-3.6,37.4*,-11.5,1.9,33.0,13.0*

# Screening results (PubChem BioAssay)
